ELG1 genotox: induces genotoxicity in HEK293T cells with luciferase-tagged ELG1 | HEK293T ELG1-luciferase reporter, luminescence, 16 h | Potency, µM (titrated, usually from 46 µM), without a hit: at the highest dose activity change, positive = activation, usual class: activators | actives 1.3% (n = 330,000); note: % of control where 0% means no effect; nearly all actives have a fitted effect of over 60% in size
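DMSO vehicle served as control against compound-treated ELG1-luciferase HEK293T cells; exposure lasted 16 hr at 37 °C and 5% CO2, followed by ONE-Glo luminescence detection after 30 min.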
NPC1 prom act: NPC1 promoter activation; Potency, µM (doses to about 9.22 µM), for the others: at the top dose activation, actives largely listed as activators; AID 485313; actives 2.4% (n = 320,000); Huh7 NPC1 promoter luciferase reporter, 24 h; note: % of control where 0% means no effect; nearly all actives have a fitted effect of over 60% in size
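Luminescence from an NPC1 promoter-driven luciferase reporter in stably transfected Huh7 cells was measured after 24 h compound treatment at 37 °C, followed by 10 min ambient incubation with luciferase detection reagent.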
FLuc modulator: firefly luciferase modulation, counter-screen for miR-21 project | P08659 | purified FLuc, Km substrates, luminescence inhibition | Potency, µM (top dose mostly 57.5 µM), without a hit: at the highest dose activity change, negative = inhibition, hits mostly inhibitors | actives 6.9% (n = 360,000) | AID 588342;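 note: plate controls were vehicle for no effect and reference inhibitor for full effect; nearly all actives have a fitted effect of over 55% in size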
Target sequence (P08659 whole entry, looked up): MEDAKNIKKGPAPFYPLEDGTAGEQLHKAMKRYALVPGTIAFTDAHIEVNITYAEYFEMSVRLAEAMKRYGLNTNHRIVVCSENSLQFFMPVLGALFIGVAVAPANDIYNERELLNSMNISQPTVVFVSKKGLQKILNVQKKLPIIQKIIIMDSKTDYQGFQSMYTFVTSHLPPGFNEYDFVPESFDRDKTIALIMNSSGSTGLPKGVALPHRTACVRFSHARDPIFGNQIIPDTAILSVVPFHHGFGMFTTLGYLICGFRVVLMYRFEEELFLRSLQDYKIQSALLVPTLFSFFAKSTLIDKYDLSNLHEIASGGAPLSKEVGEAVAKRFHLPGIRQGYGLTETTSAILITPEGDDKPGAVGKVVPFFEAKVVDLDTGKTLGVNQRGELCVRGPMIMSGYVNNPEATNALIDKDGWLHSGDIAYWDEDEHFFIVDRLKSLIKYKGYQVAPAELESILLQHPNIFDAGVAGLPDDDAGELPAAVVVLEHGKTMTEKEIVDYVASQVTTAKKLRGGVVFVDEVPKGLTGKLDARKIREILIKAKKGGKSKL
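Purified P. pyralis luciferase (10nM final) with 10uM D-luciferin and 10uM ATP (Km levels) in 50mM Tris acetate pH 7.5, 10mM Mg acetate, 0.01% Tween-20, 0.05% BSA; qHTS 6-point titration, ~60 µM downward; luminescence read.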
Rab9 prom act: activates the Rab9 promoter; actives 2.8% (n = 320,000); Potency, µM (doses to about 9.22 µM), for the others: top-dose activation, negative = inhibition, usual class: activators; Huh7 Rab9 promoter-luciferase reporter, luminescence, 24 h; note: % of control where 0% means no effect; nearly all actives have a fitted effect of over 60% in size
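Stable Rab9-luc Huh7, 1500 cells/well, 2 h settle; cmpd in DMSO, 24 h, 37 °C/5% CO2; luciferase reagent 10 min RT; luminescence.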
Luc counter: blocks Kinase-Glo luciferase, a counter-screen artifact. Q27757. Kinase-Glo luciferase, ATP luminescence, 8 min. Potency, µM (top dose mostly 38.3 µM), inactives show top-dose activity change, negative = inhibition, usual class: inhibitors. actives 0.28% (n = 200,000). AID 1379; note: % is set by controls: 0 for no effect and ±100 for the full control effect; nearly all actives have a fitted effect of over 60% in size
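Compounds were added to a substrate mix at pH 7.2 (50 mM imidazole, 10 uM ATP, within the enzyme's linear range), followed by Kinase-Glo detection reagent; luminescence was measured after 8 minutes at ambient temperature.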
SMN2 splice enh: increases expression of the SMN2 splice variant. Potency, µM (top dose mostly 46.1 µM), for inactives: top-dose activity change, positive = activation, most hits filed as activators. actives 2.8% (n = 210,000). HEK293 SMN2-luciferase splicing reporter, luminescence, 30-36 h; note: % of control where 0% means no effect; nearly all actives have a fitted effect of over 55% in size
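qHTS luciferase splicing reporter: luminescence rises when SMN2 exon 7 is included in transfected HEK293 cells. Compound exposure lasted 30-36 h at 37C, with 4.5 mM final sodium butyrate as control, followed by a ONE-Glo read.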
Active calls of the source: *; ? = inconclusive; nt = no result given; [ ] = another dose, or the depositor's remark. In the library only some 7.3% were active in any assay of this set; here they are far more common. Calls come from the whole dose curve; as a rule, active = well fitted curve in the direction sought with a large enough effect; inconclusive = small, poorly fitted or top-dose-only effect, or another doubt; inactive = no such curve, though single readings can be large; an effect the other way counts as inactive or inconclusive. Potency is the fitted concentration of half-maximal effect.

SMILES	ELG1 genotox	NPC1 prom act	FLuc modulator	Rab9 prom act	Luc counter	SMN2 splice enh
CCOc1ccc(-c2nc(CSCC(=O)NCc3ccco3)c(C)o2)cc1	15%	-4%	12µM*	-7%	-3%	-65%
CCOC(=O)C1C(=O)CC(C)(O)C(C(=O)OCC)C1c1ccc(C)s1 (stereo not given)	2%	4.5µM*	6%[2.3 µM]	?	4%	22%
CCOC(=O)c1ccc(-c2ccc(/C=N/NC(=O)CN(c3cccc(C)c3)S(C)(=O)=O)o2)cc1	14%	15%	-3%	28%	-1%	?
CCc1ccc2oc(-c3cccc(NC(=O)COc4ccccc4Cl)c3)nc2c1	nt	nt	?	nt	nt	23%
Cc1cc(C)cc(NC(=O)Nc2cccs2)c1	nt	nt	9.5µM*	nt	nt	15%
COc1ccc(/C=C2\S/C(=N/S(=O)(=O)c3cccs3)NC2=O)cc1	-1%	-4%	19µM*	-1%	2%	9%
CCCCOC(=O)c1[nH]c2c(c1C)C(=O)CC(c1cc(OC)c(OC)c(OC)c1)C2 (stereo not given)	-1%	-20%	7%	-25%	3%	-75%
N/C(=N\OC(=O)c1ccccc1Cl)c1ccccn1	0.52µM*	0.35µM*	0.15µM*	0.63µM*	11µM*	?
Cc1ccc(/C=N/NC(=O)c2cc(-c3ccc(C)o3)[nH]n2)cc1	-2%	-1%	?	0%	nt	nt
CCOc1ccc(-c2ccc(SCC(=O)Nc3nnc(CC)s3)nn2)cc1	?	?	0.6µM*	?	0%	11µM*
O=C(/C=C/c1ccccc1)Oc1cccc(C(=S)N2CCOCC2)c1	2%	0%	9.5µM*	-4%	-3%	-33%
Cc1ccc(NC(=O)c2cnccn2)cc1C	?	3.2µM*	11µM*	3.2µM*	nt	nt
CCOC(=O)c1[nH]c2cc(OC)c(OC)cc2c1N	0%	-1%	?	17%	1%	-8%
CCOC(=O)C1CCN(c2c(Nc3ccc4c(c3)OCCO4)c(=O)c2=O)CC1	?	11%	21µM*	17%	0%	-9%
C=CCn1c(C)cc(C2=NNC(=NC(C)(C)C)SC2)c1C	0.58µM*	?	0.34µM*	?	?	-90%
CC1CCOC(c2coc3ccccc3c2=O)O1 (stereo not given)	?	?	13µM*	?	?	10µM*
Cc1ccc(C(=O)Cn2nnc(-c3cccs3)n2)cc1	2%	?	5.4µM*	3.2µM*	nt	nt
Oc1ccc(-c2nnc(-c3ccc(O)cc3)nn2)cc1	18%	3.2µM*	2.7µM*	4µM*	-4%	14µM*
COc1ccc(C(=O)Nc2cc3c(cc2Cl)OCCCO3)cc1	?	2µM*	9.5µM*	3.5µM*	-3%	?
O=c1[nH]c(CSc2ccccn2)nc2ccccc12	?	2.5µM*	13µM*	2.8µM*	-18%	11µM*
O=C(NCC1CCCO1)c1ccc(S(=O)(=O)Nc2ccccc2F)cc1 (stereo not given)	-10%	0%	-1%	-2%	nt	nt
Cc1ccc(O)c(C2=NNC(c3ccc(Cl)cc3)C2)c1 (stereo not given)	5%	0%	27µM*	27%	nt	nt
COc1ccc(-c2noc(-c3ccccc3C(=O)Nc3cccc(OC)c3)n2)cc1	-1%	5%	11µM*	-2%	-5%	-35%
Cn1cccc1-c1nc2ccc([N+](=O)[O-])cc2[nH]1	?	2.8µM*	12µM*	2.2µM*	nt	nt
Cc1ccc(C(=O)C[n+]2cccc3cc(C)ccc32)cc1	-14%	0%	-2%	-5%	3%	-33%
Cc1ccc(C(=O)Nc2nc(=O)n(C(=O)C3CC3)s2)cc1	0%	1%	19µM*	-6%	4%	19%
O=C(CCN1C(=O)S/C(=C/c2ccc(F)cc2)C1=O)Nc1ccc(O)c(C(=O)O)c1	-1%	-3%	?	1%	nt	nt
COc1cccc(OCc2cc(C(=O)N(C)Cc3nccn3C)no2)c1	?	2.8µM*	19µM*	1.8µM*	nt	nt
